# From PubChem BioAssay AID602340 (Broad Institute, 2012)
# The whole screen tested about 330,000 compounds, of which about 2,600 (0.79%) were called active.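 Rule for the calls: active = mean ATP rescue above about 67%, or every replicate alone reaching that limit (limit read from the data, passing the limit was not always enough); inconclusive = no clear call, values can overlap the other calls; inactive = mean under the limit and some replicate under it.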 Only a selection was taken, and actives are over-represented in it overall.
# Assay: protection of differentiated C2C12 cells from simvastatin – single point, plate reader, primary screen (AID 602340);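 note: myotubes were challenged with 10 µM simvastatin during compound exposure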
# Conditions: C2C12 myotubes + simvastatin, ATP luminescence, 48 h; at 7.49 µM; hits give high values; scaled: DMSO 0, geranylgeraniol control 100
row,SMILES,rescue of ATP level
1,C[C@@H](NC(=O)C[C@@H]1CC[C@H](NC(=O)Cc2ccccn2)[C@H](CO)O1)c1ccccc1,4.66% (inactive)
2,CC(=O)N1[C@@H]2c3ccc(-c4ccccc4)c(=O)n3C[C@@H]2[C@@H](CO)[C@@H]1C(=O)NCc1ccccc1F,5.23% (inactive)
3,COc1ccc2ccccc2c1CNCc1ccccn1,88.1% (active)
4,CCCNC(=O)N1[C@H](CNC(C)=O)[C@@H](c2ccc(C3=CCCC3)cc2)[C@@H]1CO,17.7% (inactive)
5,COc1cccc(C(=O)Nc2ccc3c(c2)C(=O)N(C)[C@@H]2CC[C@H](CC(=O)NCC4CC4)O[C@@H]2CO3)c1,4.48% (inactive)
6,COCC(=O)Nc1ccc2c(c1)C(=O)N(C)[C@H]1CC[C@@H](CC(=O)Nc3cn(C)nc3C)O[C@@H]1CO2,-1.7% (inactive)
7,C/C(=C\c1ccccc1)C1NC(=O)c2c(sc3c2CCCC3)N1 (configuration not stated),-22.3% (inactive)
8,CO[C@@H]1CN(C)C(=O)c2ccc(NC(=O)c3cccc(Oc4ccccc4)c3)cc2OC[C@H](C)NC[C@@H]1C,-3.89% (inactive)
9,CCCN1[C@@H]2c3ccc(-c4ccccc4OC)c(=O)n3C[C@H]1[C@H](CO)[C@H]2C(=O)NCc1ccccn1,-9.62% (inactive)
10,Cc1noc(C)c1NC(=O)N(C)C[C@H]1Oc2ccc(NC(=O)Cn3cnnn3)cc2CC(=O)N([C@H](C)CO)C[C@@H]1C,3.98% (inactive)
11,COc1ccc(O)c(/C=N/N=C/c2cccc([N+](=O)[O-])c2)c1,9.95% (inactive)
12,CCCNC(=O)Nc1ccc2c(c1)OC[C@@H](C)N(C(=O)c1ccccc1F)C[C@H](C)[C@@H](OC)CN(C)C2=O,-10.8% (inactive)
13,CC=Cc1ccc2n(c1=O)C[C@@H]1[C@@H](CO)[C@H](C(=O)NCC(F)(F)F)N(CCc3ccccc3)[C@H]21 (mixture of isomers),-10.8% (inactive)
14,CC1(C)Cc2cccc(OCC(N)=O)c2O1,113% (active)
15,CC1(C)Cc2c(C#N)c(SCc3nc4ccccc4[nH]3)nc(N3CCOCC3)c2CO1,-43.7% (inactive)
16,CC(C)NC(=O)Nc1ccc2c(c1)CC(=O)N([C@@H](C)CO)C[C@@H](C)[C@@H](CN(C)S(=O)(=O)c1ccccc1)O2,-17% (inactive)
17,CCOc1ccc(Nc2nc(Cc3nnc(SCC(=O)c4ccc(C)cc4)o3)cs2)cc1,76.7% (active)
18,Cc1cc(C)c2c(-n3cccc3)c(C(=O)NNS(=O)(=O)c3ccc(F)cc3)sc2n1,7.07% (inactive)
19,O=C(/C=C/Sc1ncn[nH]1)c1ccc(Cl)cc1,122% (active)
20,COc1ccc(S(=O)(=O)N2CC[C@H]3[C@@H](CO)N(C)c4ccc(C#Cc5ccccc5OC)cc4[C@H]32)cc1,36% (inactive)
21,O=C(CCl)NNc1nc(-c2ccccc2)c2cc(Cl)ccc2n1,16.4% (inactive)
